# Results as given in ChEMBL document CHEMBL1157539, “Thousands of chemical starting points for antimalarial lead identification” (Nature, 2010).
# Experiments:
# Assay type in all cases: functional
# Plasmodium falciparum [1] = assay: GSK_TCMDC: Inhibition of Plasmodium falciparum 3D7 in whole red blood cells, using parasite LDH activity as an index of growth. Test compounds present at 2uM
# Plasmodium falciparum [2] = assay: GSK_TCMDC: Inhibition of Plasmodium falciparum Dd2 in whole red blood cells, using parasite LDH activity as an index of growth. Test compounds present at 2uM
# HepG2 = assay: GSK_TCMDC: Percent inhibition of human HepG2 cell line. Test compounds present at 10uM.
Compound,Inhibition (Plasmodium falciparum [1]) [%],Inhibition (Plasmodium falciparum [2]) [%],Inhibition (HepG2) [%]
O=C(Nc1ccc(F)cc1)N1CCCN(c2ccnc3cc(Cl)ccc23)CC1.O=C(O)C(F)(F)F,97,16,7
O=C(Nc1ccc(-c2ccc(-c3nc4ccccc4[nH]3)s2)cc1)Nc1ccsc1,100,54,25
CCC(C)NCC(O)(c1ccc(Cl)cc1)c1ccc(Cl)cc1 (stereo not drawn),95,76,5
Cc1ccc2c(=O)n(C)c(=O)n(C)c2n1,98,0,15
Cc1c(Oc2ccc(-n3ccnc3)cc2)ncnc1N1CCC2(CC1)CNCc1ccccc12.O=C(O)C(F)(F)F,95,58,26
CCn1c(-c2nonc2N)nc2c(-c3cccc(NC(=O)Nc4cccc(Cl)c4)c3)ncc(OCCCN)c21.O=C(O)C(F)(F)F,91,78,9
COc1ccc2nccc([C@@H](O)CN3CCC(NCC(=O)Nc4cc(F)cc(F)c4)CC3)c2n1.O=C(O)C(=O)O,89,28,18
CC(C)(C)COc1ccc2c(N)n[nH]c2c1.Cl,90,8,31
Cc1cc2c(cc1C(F)(F)F)N(C(=O)Nc1cc(C(=O)NCCN(C)C)cc(C(F)(F)F)c1)CC2,100,50,19
O=C(Nc1ccc(CCNCCCc2ccccc2)cc1)Nc1ccc(Cl)c(Cl)c1,100,99,33
O=C(Nc1ccc(Cl)cc1)c1ccc(CN2CCCN(Cc3ccccc3)CC2)cc1.O=C(O)C(F)(F)F,96,2,46
CCCN(CCC)CCCCC(C)Nc1c2ccc(Cl)cc2nc2ccc(OC)cc12.Cl (stereo not drawn),100,100,42
CN1CCN(CCCCCCNc2c3ccccc3nc3ccccc23)CC1.Cl,100,0,35
Cc1cccc2[nH]c(-c3cc(-c4cccc(Cl)c4)cnc3N)nc12.O=C(O)C(F)(F)F,100,99,32
COc1cc(/C=C/C(=O)NC2CCC(N3CCC(c4ccccc4C)CC3)CC2)cc(OC)c1 (stereo not drawn),89,11,51
Cc1cc(N[C@@H](CC(C)C)C(=O)Nc2ccccc2)nc(NCCc2ccc(F)cc2)n1.O=C(O)C(F)(F)F,100,94,8
CCC1(CC)CN(c2ccccc2)c2ccc(O)cc2S(=O)(=O)C1CC(C)C (stereo not drawn),96,89,0
CN(CCCc1c[nH]c2ccccc12)CCC1CCC(NC(=O)/C=C/c2ccc(Cl)c(Cl)c2)CC1 (stereo not drawn),99,63,38
Cc1cc(N2CCCC2)nc(Nc2ccc(NC(=O)c3ccc(Br)o3)cc2)n1,99,57,17
Cc1ccccc1C1CCN(C2CCC(NC(=O)/C=C/c3ccccc3C(F)(F)F)CC2)CC1 (stereo not drawn),83,6,63
CCCNC(=O)c1cncc(-c2ccc(CNC(CC)c3ccccc3)cc2)c1.O=C(O)C(F)(F)F (stereo not drawn),92,1,20

Compound,Inhibition (Plasmodium falciparum [1]) [%],Inhibition (Plasmodium falciparum [2]) [%],Inhibition (HepG2) [%]
COc1ccc(-c2cnc(N)c(-c3ccc(C(N)=O)cc3)c2)cc1OC,96,98,11
NC1CCN(Cc2ccc(-c3ccc(-c4nc5cc(F)ccc5[nH]4)s3)cc2)C1.O=C(O)C(F)(F)F (stereo not drawn),100,98,32
Cc1cc(N[C@@H](CC(C)C)C(=O)NC2CCCC2)nc(NCCc2ccc(F)cc2)n1.O=C(O)C(F)(F)F,100,47,15
COc1cccc(NC(=O)Nc2ccc(Nc3nc(C)cc(N4CCCC4)n3)cc2)c1,100,100,28
CC1(CCc2ccccc2)N=C(N)N=C(N)C1c1ccc(Cl)c(Cl)c1.Cl (stereo not drawn),98,39,19
CN1CCN(c2ccnc3ccc(NC(=O)Nc4ccc5ccccc5c4)cc23)CC1.Cl,100,99,2
N#Cc1ccc(-c2ccc(C(=O)NCCCCN3CCC(c4cn(CCO)c5ccccc45)CC3)cc2)cc1,93,43,23
COc1ccc2nccc([C@@H](O)CN3CCC(NC/C=C/c4cccnc4)CC3)c2c1.CS(=O)(=O)O,100,19,0
CC(=O)Nc1ccc(C(=O)NC2CCN(c3ccnc4cc(Cl)ccc34)CC2)cc1.O=C(O)C(F)(F)F,100,99,5
CN(C)CCNCc1cccc(-c2ccc3c(Nc4ccc(Oc5ccccn5)cc4)ccnc3c2)c1,99,100,27
O=C(O)C(F)(F)F.c1cc(CN2CCC(CCN3CCCCC3)CC2)cc(-c2csc(-c3nc4ccccc4[nH]3)c2)c1,99,99,89
CCNC1=NC2=C(CC(C(C)(C)C)CC2)C2(CCC(C(C)(C)C)CC2)S1.Cl (stereo not drawn),99,99,40
CCC(C)NCc1c(O)ccc2c(CNC(C)CC)c(O)ccc12.Cl (stereo not drawn),100,31,14
Cc1ccc(F)c(NC(=O)c2c(-c3c(F)cccc3Cl)noc2C)c1,90,18,13
COc1ccc(COc2c(OC)cc(Cc3cnc(N)nc3N)cc2OC)cc1,90,23,5
O=C(Nc1ccc(Cl)c(Cl)c1)Nc1ccc2c(c1)CCNCC2.O=C(O)C(F)(F)F,86,37,13
O=C(CSc1nc2ccccc2c(=O)n1CC1CCCO1)Nc1cc(C(F)(F)F)ccc1Cl (stereo not drawn),97,95,12
COC(=O)C(=C(C)C)N1C(=O)[C@@H](NC(=O)OCc2ccccc2)[C@H]1SS[C@@H]1[C@H](NC(=O)OCc2ccccc2)C(=O)N1C(C(=O)OC)=C(C)C,97,96,18
CC(C)(C)N1CCC(N(Cc2ccc(-c3ccc(C(F)(F)F)cc3)cc2)C(=O)Cn2c(CCc3cccc(F)c3F)cc(=O)c3cccnc32)CC1.O=C(O)C(O)C(O)C(=O)O,100,63,100
C[C@@H](CC1CCCCC1)OC(=O)N[C@H]1CCN(C#N)C1,95,83,7
NC1CCN(Cc2ccc(-c3cccc(-c4nc5ccccc5[nH]4)c3)cc2)C1.O=C(O)C(F)(F)F (stereo not drawn),98,0,19

Compound,Inhibition (Plasmodium falciparum [1]) [%],Inhibition (Plasmodium falciparum [2]) [%],Inhibition (HepG2) [%]
OCCN1CCN(c2nc(Nc3cccc(F)c3)c3cnn(-c4ccccc4)c3n2)CC1,100,76,89
COc1ccc(CCN(C)CCCOc2ccc(NC(=O)c3cccc4c(=O)c5ccccc5[nH]c34)cc2)cc1OC,94,45,80
COc1ccc2nccc(NC(=O)N3CCC(NCc4cc5ccccc5[nH]4)CC3)c2n1.O=C(O)C(=O)O,85,29,27
CCCCc1cc(N2CCC(NC(C)=O)C2)nc(Nc2ccc(C)cc2)n1 (stereo not drawn),95,1,2
CS(=O)(=O)Cc1ccc(Nc2nccc(-c3c(-c4cccc(NC(=O)c5c(F)cccc5F)c4)nn4ccccc34)n2)cc1,99,75,78
[O-][S+]1c2ccccc2Sc2ccccc21,99,0,48
N=C(N)NC(=O)Nc1ccc(Cl)c(Cl)c1,95,13,29
Cc1ccc2c(c1)c(-c1ccccc1)c(-c1ccccc1)n2CC(O)CN1CCN(CC=Cc2ccccc2)CC1 (stereo not drawn),98,98,0
Cc1ccccc1CN1CCCN(Cc2ccc(C(=O)Nc3ccc(Cl)cc3)cc2)CC1.O=C(O)C(F)(F)F,93,15,48
CCNc1cc(C(=O)N[C@@H](Cc2ccccc2)[C@H](O)CNC(C)(C)Cc2ccccc2)cc(N2CCCC2=O)c1.O=CO,99,78,1
Cc1ccc2nc3c(cc(C(=O)NCc4ccccc4)c(=N)n3CCCn3ccnc3)c(=O)n2c1,93,0,10
Cl.N=C(NCCc1ccc(Cl)c(Cl)c1)c1ccc2ccccc2c1,100,29,60
O=C(NCc1ccccc1)NC1CCN(c2ccnc3cc(Cl)ccc23)C1.O=C(O)C(F)(F)F (stereo not drawn),94,99,13
Cc1noc(-c2ccccc2)c1CN1CCCC2(CC(C(=O)NCc3cccc(F)c3F)=NO2)C1.O=C(O)C(F)(F)F (stereo not drawn),85,28,0
Cl.NC(=O)c1cccc(Nc2nccc(Nc3ccc4[nH]c(-c5ccccc5)cc4c3)n2)c1,100,98,28
COc1ccc2nccc([C@@H](O)CN3CCC(NC(=O)/C=C/c4cc([N+](=O)[O-])ccc4OC)CC3)c2c1,99,76,12
COc1c(C=NNc2nc(=Nc3ccccc3)[nH]c(=Nc3ccccc3)[nH]2)ccc(Br)c1O,98,37,63
CC(C)(C)OC(=O)n1cc(C2CCN(CCCC34CCCc5cccc(c53)NC4=O)CC2)c2ccncc21 (stereo not drawn),92,0,20
Br.CCOCc1cn(CC(=O)c2ccc(-c3ccccc3)cc2)c(C)nc1=N,93,72,13
